# Test results reported in PubChem BioAssay AID687016 (The Scripps Research Institute Molecular Screening Center, 2013).
# Screen size: about 370,000 compounds; about 2,800 (0.76%) were called active. Cut-off read from the data, not from the text of the source: active = inhibition above about 21%; inactive = the rest. Many of the other results were omitted from the sample, so actives are more common in it than they were.
# Biological target: E3 ubiquitin-protein ligase UHRF1 (Homo sapiens) (UniProt Q96T88)
# Sequence (Q96T88 whole entry, looked up, the tested form may be a part): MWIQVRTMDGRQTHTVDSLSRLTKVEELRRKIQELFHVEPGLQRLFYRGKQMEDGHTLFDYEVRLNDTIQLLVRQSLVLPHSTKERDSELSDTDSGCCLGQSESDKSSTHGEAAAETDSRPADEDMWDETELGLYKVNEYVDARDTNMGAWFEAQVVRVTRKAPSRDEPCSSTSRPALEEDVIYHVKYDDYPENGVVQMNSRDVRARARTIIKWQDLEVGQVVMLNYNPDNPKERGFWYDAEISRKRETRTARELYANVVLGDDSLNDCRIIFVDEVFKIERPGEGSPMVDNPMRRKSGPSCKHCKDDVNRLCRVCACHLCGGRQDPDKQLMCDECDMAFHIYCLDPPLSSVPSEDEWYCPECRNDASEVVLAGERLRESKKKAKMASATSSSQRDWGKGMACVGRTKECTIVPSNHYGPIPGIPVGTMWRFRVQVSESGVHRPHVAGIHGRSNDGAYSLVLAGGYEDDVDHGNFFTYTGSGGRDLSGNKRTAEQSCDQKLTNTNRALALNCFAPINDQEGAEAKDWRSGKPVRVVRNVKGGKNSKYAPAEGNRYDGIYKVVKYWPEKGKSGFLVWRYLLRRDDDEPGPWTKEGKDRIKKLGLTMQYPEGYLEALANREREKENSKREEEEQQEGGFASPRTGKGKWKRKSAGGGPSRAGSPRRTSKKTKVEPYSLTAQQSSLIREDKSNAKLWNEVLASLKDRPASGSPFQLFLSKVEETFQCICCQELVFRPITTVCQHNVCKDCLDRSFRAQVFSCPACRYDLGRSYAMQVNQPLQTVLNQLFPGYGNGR
# Assay: UHRF1 methylated DNA binding inhibitors, primary screen, counter-screen for MBD2 inhibitor project, biochemical, TR-FRET, human UHRF1, single concentration (AID 687016);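 note: UHRF1 SRA domain binding a hemimethylated CpG hairpin DNA probe; 0% = median of test compound wells and 100% = reference inhibitor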
# Conditions: UHRF1 binding to methylated oligo, at 4.4 µM, active compounds read high
row,Structure (SMILES),inhibition
1,COc1ccc(C(=O)OCCN2CCN(C3CN(Cc4cn(Cc5ccccc5F)nn4)S(=O)(=O)C3)CC2)cc1OC (configuration not stated),16.4% (inactive)
2,COc1ccc(-n2c(COc3ccc(C)cc3)nnc2SCC(=O)Nc2ccc(Oc3ccccc3)cc2)cc1,-5.28% (inactive)
3,N#Cc1ccc(OC[C@@H](O)CN2CCC(C(O)(c3ccccc3)c3ccccc3)CC2)c(F)c1,-0.23% (inactive)
4,COC(=O)c1ccc2nc(-c3ccc(C)cc3)c(Cc3ccc(OC)cc3C)n2c1,21.6% (active)
5,CCN(CC)C(=O)Cn1cc(S(=O)(=O)CC(=O)NCc2ccc3c(c2)OCO3)c2ccccc21,22.7% (active)
6,CC(NC(=S)NC1CCCCC1)C(c1ccccc1)N1CCOCC1 (configuration not stated),0.56% (inactive)
7,Cc1ccc(CSc2nnc(SCC(=O)NN=Cc3cc(Br)ccc3F)s2)cc1,-0.65% (inactive)
8,O=C(c1c[nH]c2ccccc12)N1CCC(Oc2cccnc2)CC1,-3.48% (inactive)
9,Cc1cc(C)cc(OCC(=O)Nc2cc(NC(=O)COc3cc(C)cc(C)c3)cc(C(=O)O)c2)c1,-0.86% (inactive)
10,CCOc1ccc(NC(=O)COc2ccc(S(=O)(=O)N3CCCC3)cc2)cc1,1.66% (inactive)
11,CC(C)CNc1cccc2c1S(=O)(=O)N(Cc1cn(Cc3ccc(Cl)cc3)nn1)Cc1ccccc1O2,2.31% (inactive)
12,COCCNC(=O)Nc1ccc2nc(-c3ccco3)c(-c3ccco3)nc2c1,91.1% (active)
13,COC(=O)[C@]12C[C@H](CC(=O)NCC34CC5CC(CC(C5)C3)C4)C(=O)N(Cc3ccc(Cl)cc3Cl)C1=C[C@H](COCc1ccccc1)O[C@@H]2C,-0.14% (inactive)
14,CN(C(=O)COC(=O)c1cc(=O)[nH]c2ccccc12)C1CCCCC1,-1.98% (inactive)
15,O=C1NC(=O)C(c2ccc(Cl)cc2)N1 (configuration not stated),2.25% (inactive)
16,CCOC(=O)[C@]12CCCC3=C1N(CCC3)C(=O)[C@@H](CC(=O)NCC13CC4CC(CC(C4)C1)C3)C2,-0.2% (inactive)
17,C[C@H]1[C@H](NC(=O)c2cccc(N(C)C)c2)CC[C@@]23CCCN2C(=O)CCC[C@@H]13,0.44% (inactive)
18,O=C(Nc1ccccc1)C1CCN(C(=O)c2ccc(Br)cc2)CC1,-0.01% (inactive)
19,COC(=O)[C@]12C[C@H](CC(=O)NCCCN3CCCC3=O)C(=O)N(CCc3ccc(OC)c(OC)c3)C1=C[C@H](COCc1ccccc1)O[C@@H]2C,-1.34% (inactive)
20,Cc1cc(C(=O)OCC(=O)N2C(C)CCCC2C)c2ccccc2n1 (configuration not stated),1.46% (inactive)
21,CC(C)(C)OC(=O)NCCc1ccccc1/C=C/S(=O)(=O)NCc1ccc(F)cc1,3.54% (inactive)
22,Cc1ccc(Cn2cc(CN3[C@@H](C)COc4cc(Br)ccc4S3(=O)=O)nn2)cc1,-1.6% (inactive)

row,Structure (SMILES),inhibition
1,C[C@@H]1ON(C)[C@H]2C[C@H]3c4[nH]c5cccc(-c6ccc7c(c6)OCO7)c5c4CCN3C[C@@H]12,4.06% (inactive)
2,c1coc(CCNc2ncnc3ccc(-c4ccc5c(c4)OCO5)cc23)c1,-3.63% (inactive)
3,N#Cc1ccccc1CN1C(=O)S/C(=C/c2cccn2-c2cccc(C(=O)O)c2)C1=O,21.4% (active)
4,OCCN1CCOCCOCCN(CCO)CCN(CCO)CC1,-0.79% (inactive)
5,Cc1nn(-c2ccccc2)c(Cl)c1/C=N/NC(=O)c1nn(C)cc1[N+](=O)[O-],23.8% (active)
6,Clc1ccc(-n2c(SC/C=C/c3ccccc3)nnc2-c2ccco2)cc1,0.89% (inactive)
7,O=C1C=C(c2cccc(Cl)c2O)C[C@@H](c2ccc(F)cc2)C1,21% (active)
8,CCn1c2ccccc2c2cc(NC(=O)CSc3nnc(-c4ccccc4)n3-c3ccc(C)cc3)ccc21,-2.76% (inactive)
9,CC(=O)C1(C(=O)Nc2nccs2)CC(c2ccccc2C(F)(F)F)=NO1 (configuration not stated),-0.55% (inactive)
10,O=C(CN1C(=O)NC2(CCCC2)C1=O)OCCOc1ccc(F)cc1,0.11% (inactive)
11,Cc1ccc(NC(=O)Cn2sc3ccccc3c2=O)cc1,-0.79% (inactive)
12,O=C(O)CCCn1cc(NC(=O)COc2cccc(Cl)c2)cn1,5.22% (inactive)
13,CCOC(=O)N1CCN(C(=O)C[C@@H]2C(=O)N(CCc3ccc(Cl)cc3)C3=CCCC[C@]32C(=O)OCC)CC1,-0.31% (inactive)
14,C[C@H]1CCC/C=C/C(=O)c2c(O)cc(O)cc2CC(=O)O1,0.98% (inactive)
15,C=C(C)C#CC(Cc1ccccc1)NCC1CC1 (configuration not stated),-0.06% (inactive)
16,OC(c1ccccc1)C(CN1CCOCC1)c1ccccc1 (configuration not stated),-2.23% (inactive)
17,COc1ccc(CC(=O)Nc2ccc(-c3nnc(-c4ccc(C)cc4)o3)cc2)cc1,22.5% (active)
18,COC(=O)[C@]12C[C@H](CC(=O)NCc3cccs3)C(=O)N(CCc3ccc(OC)c(OC)c3)C1=C[C@H](C(C)C)O[C@@H]2C1CC1,-0.69% (inactive)
19,CN(C)Cc1cn(-c2ccc(-c3noc4c3C(=O)N(CC(=O)N3CCOCC3)CC4)cc2)nn1,2.67% (inactive)
20,Cc1ccc(Cn2cc(COC(=O)N(C)Cc3ccccc3)nn2)cc1,-4.1% (inactive)
21,CC(CN1CCOCC1)c1ccccc1 (configuration not stated),55.2% (active)
22,COC(=O)c1sc(N)c(C(=O)OC)c1COC(=O)CNS(=O)(=O)c1ccc(C)cc1,-0.33% (inactive)

row,Structure (SMILES),inhibition
1,COC(=O)c1cc(S(=O)(=O)N2CCN(c3ccccc3C)CC2)cn1C,-0.14% (inactive)
2,CN(C(=O)COC(=O)c1cc(-c2ccco2)nc2ccccc12)C1CCS(=O)(=O)C1 (configuration not stated),52.1% (active)
3,CCOC(=O)C1CCN(C(=O)C(C)(C)NC(=O)Nc2ccc(F)c(F)c2)CC1,2.59% (inactive)
4,O=C(CSCc1ccc(Br)cc1)Nc1ccc(S(=O)(=O)N2CCCCCC2)cc1,-1.33% (inactive)
5,CC(C)C(=O)N1CCN(c2nc(-c3ccccc3)c3c(c2C#N)CC(C)(C)OC3)CC1,-0.61% (inactive)
6,CCOc1cc(N2CCOCC2)c(OCC)cc1NC(=O)C1=NN(c2cccc(C)c2)C(=O)CC1,0.92% (inactive)
7,CC(c1ccc(N)cc1)c1cn(C)c2ccccc12 (configuration not stated),2.19% (inactive)
8,Cc1ccc(-n2c(SCC(=O)Nc3ccc(S(=O)(=O)Nc4nccs4)cc3)nnc2-c2ccccn2)cc1,2.8% (inactive)
9,COc1ccc(CN2C/C(=C/c3ccccc3)N3C(=O)C[C@@H](c4ccccc4)N=C23)c(OC)c1,-0.02% (inactive)
10,CCC(C)C(=O)Nc1cc([N+](=O)[O-])ccc1Cl (configuration not stated),-0.24% (inactive)
11,O=C(NC1CCC1)c1ccc(C#CC2CC2)cn1,1.8% (inactive)
12,CC(=O)OCCN1CCCC12CCC(c1ccccc1)CC2 (configuration not stated),0.81% (inactive)
13,Cc1ccccc1NC(=O)Cn1nnc(-c2ccccc2F)n1,-2.25% (inactive)
14,C=CCN1C(=O)[C@@H](CC(=O)N2CCN(C(=O)OCC)CC2)[C@]2(C(=O)OCC)CCCCC/C=C/12,0.51% (inactive)
15,CCCCNC(=O)C[C@H]1C(=O)N(Cc2ccc(OC)cc2)C2=CCCC[C@@]21C(=O)OCC,5.53% (inactive)
16,COc1ccc(Cl)cc1NC(=O)COC(=O)c1ccc(Br)o1,0.18% (inactive)
17,CCOC(=O)CSc1nc(C)cc2c1C(=O)OC2,-0.04% (inactive)
18,Cc1ccc(Cn2cc(CN3[C@@H](CC(C)C)COc4ccc(Cl)cc4S3(=O)=O)nn2)cc1,-2.98% (inactive)
19,N#CCC[C@H]1CC[C@]2(CCCN(Cc3ccc(Cl)cc3)C2)O1,3.52% (inactive)
20,CC(C)CNS(=O)(=O)CC1NCCc2ccccc21 (configuration not stated),1.66% (inactive)
21,COc1ccc(-c2cc(-c3nnc(SCc4ccc([N+](=O)[O-])cc4)n3N)[nH]n2)cc1,-1.01% (inactive)
22,N#Cc1ccccc1OC[C@@H](O)CN1CCC(C(O)(c2ccccc2)c2ccccc2)CC1,-2.62% (inactive)

row,Structure (SMILES),inhibition
1,COc1ccc(CCNc2nc(C)cc(C)n2)cc1OC,-1.42% (inactive)
2,CC(C)C(=O)Nc1cccc(NC(=O)c2ccc([N+](=O)[O-])cc2Cl)c1,23.4% (active)
3,COc1ccc(CSc2nnc(-c3cccc(C)c3)n2C)cc1,0.25% (inactive)
4,COC1=C[C@H](C(=O)NCCNC(C)=O)[C@H](C)[C@@H](c2ccccc2)CC1=O,-3.81% (inactive)
5,Cc1nc(SCC(=O)NC2CCCCC2C)c(C#N)c(C)c1C (configuration not stated),3.02% (inactive)
6,CN(C(N)=NC(=O)/C=C/c1ccccc1)C(C#Cc1ccccc1)Cc1ccccc1 (configuration not stated),-1.59% (inactive)
7,CN[C@H]1C[C@H]2c3cc(N4CCOCC4)ccc3CCN2C[C@H]1[C@H](C)O,-0.07% (inactive)
8,COC(=O)C1CN(CCc2ccccc2)CCS(=O)(=O)N1Cc1cccc(Cl)c1 (configuration not stated),1.44% (inactive)
9,COc1ccc(-n2c(SCC(=O)Nc3ccc4cn[nH]c4c3)nnc2-c2cccnc2)cc1,0.56% (inactive)
10,CC(C)(C)NC(=O)NC(=O)CN1CCC(Cc2ccccc2)CC1,38.1% (active)
11,O=c1ccc2c(-c3ccccc3S(=O)(=O)O)c3ccc(O)c(O)c3oc-2c1O,82.5% (active)
12,O=C(OC12CCCN(C1)/C(=C/c1cccnc1)C2)C1CCCC1 (configuration not stated),-1.46% (inactive)
13,Cc1ccc(-n2c(SCC(=O)Nc3ccc(S(=O)(=O)Nc4nccs4)cc3)nnc2-c2cccnc2)cc1,3.04% (inactive)
14,Cc1ccc(OCCC(=O)OCC(=O)N2c3ccccc3NC(=O)C2(C)C)cc1,24.6% (active)
15,COc1ccc(C(=O)COC(=O)c2ccc([N+](=O)[O-])s2)cc1OC,21.7% (active)
16,COc1ccc(N2CCN(C(=O)c3cccs3)CC2)cc1,-7.02% (inactive)
17,COC(=O)Cc1csc(/N=C/c2c(O)n(-c3cccc(C(F)(F)F)c3)c(=O)c3ccccc23)n1,20.8% (active)
18,COc1cccc(CNC(=O)C2CCCN(c3nc4ccccc4o3)C2)c1OC (configuration not stated),3.57% (inactive)
19,COC(=O)[C@]12C[C@H](CC(=O)N3CCN(C(=O)C4CC4)CC3)C(=O)N(CCC3=CCCCC3)C1=C[C@H](C(C)C)O[C@@H]2C1CC1,-0.03% (inactive)
20,CCCCCCCCCOC1OC(CO)C(O)C(O)C1NC(C)=O (configuration not stated),53.3% (active)
21,O=C(NCC(c1cccs1)N1CCOCC1)c1cc(Cl)ccc1[N+](=O)[O-] (configuration not stated),29.1% (active)
